# From article PMC12136788
# Changes are numbered by the printed parent chain. In all, about 5,800 sequences were measured (“enrichment r”: median about 0.68, highest 2% from about 11 on). Shown is part of a subset that was picked to be rich in the highest values.
# T1: UNK ZnF1-6 (called full-length) (human, UniProt Q9C0B0 30-357)
# T1 sequence: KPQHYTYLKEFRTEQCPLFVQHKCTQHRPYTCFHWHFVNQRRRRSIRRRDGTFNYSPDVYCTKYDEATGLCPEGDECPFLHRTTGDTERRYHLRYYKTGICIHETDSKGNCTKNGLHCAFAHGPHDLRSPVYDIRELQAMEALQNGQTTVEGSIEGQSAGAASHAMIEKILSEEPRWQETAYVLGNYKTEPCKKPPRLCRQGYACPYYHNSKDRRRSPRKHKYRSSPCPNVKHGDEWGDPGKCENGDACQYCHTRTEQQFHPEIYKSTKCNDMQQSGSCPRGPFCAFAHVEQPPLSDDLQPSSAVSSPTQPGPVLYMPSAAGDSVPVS
# B1: chr8:58582127:58582250:+|3pUTR|ENSG00000137575|unk|FALSE|bound_elsewhere (ssRNA)
# RNA: GGGAGUUCUACAGUCCGACGAUCUUCAUAUUACUUUAGUUCUAUAGCAUACUUGCAUCUUUAACAUGCUAUCAUAGUACAUUUAGAAUGAUUGCCUUUGAUUUUUUUUUUAAAUUCUGUGUGUGUGUGUGUAAAAUGCCAAUUCAACAGAGGAUUGAGCAUCA
# B2: chr10:62806226:62806343:+|3pUTR|ENSG00000181915|unk|FALSE|unique (ssRNA)
# RNA: GGGAGUUCUACAGUCCGACGAUCCUACCCCUUAGUUAAAUAGGGUUUAUUUUCCACUCAUGCCCUUAUGCCUUUUUUUCUUAUAGUUUUUUAACUUAUUGACUGUGCAUGACCCAGUGGUUUGAAUUGUUUUUAGUUCAAGUCCAACAGAGGAUUGAGCAUCA
# B3: chr1:3780741:3780842:-|3pUTR|ENSG00000130764|unk|total|mutant (ssRNA)
# RNA: GGGAGUUCUACAGUCCGACGAUCCCAAGCCGCUGGGACUACAGGUGUGUGCCACUAAGCUCAGCUAAUUUUUGUAUUUUCCGCCGAGACGGGGUUUCACCAUUUUGACCAGGAUGGUCUUGAUCUCUUGACCUCAUGAUCUGUCAACAGAGGAUUGAGCAUCA
# B4: chr20:45898604:45898705:+|3pUTR|ENSG00000064601|unk|total|mutant (ssRNA)
# RNA: GGGAGUUCUACAGUCCGACGAUCAGAGCCCUGUACAUCCCAGACUGGGCCCAGGGUCUCCCACCGACAGCCUGGGGGCAAGUCCGCACUUUAUUCCCGCAGCAGUUCCUGAAUGGGGUGGCCUGGCCCCUUCUCUGCUUAAAGCAACAGAGGAUUGAGCAUCA
# B5: chr17:47844907:47847298:-|three_prime_utr|ENSG00000189120|control|control|control (ssRNA)
# RNA: GGGAGUUCUACAGUCCGACGAUCAAGGUGCGUAUUUAUUCAGGGAGGAGGAAAAGUGGUGCAGGGACAGGGAGAUGGGGCGCUAGGGGUUCUUAGUCUCUGGGGCUACUAGGCAGGAUGAAUUUGACUGGGUCGGUAGGAGCUCAACAGAGGAUUGAGCAUCA
# B6: chr6:142752714:142752806:-|3pUTR|ENSG00000010818|msi1_unk|FALSE|overlapping (ssRNA)
# RNA: GGGAGUUCUACAGUCCGACGAUCUUUUCUUUACUUUGCUUAUAUUCUUAUAAGCAUUUUUUAGCAGUAAUUUGUACAUAUUUUAGAAUUUGUGUAUCUGCUUUGUAAUAAAUGUAAUUUCUUUCCUUUUUUGGACACUUGGAUCAACAGAGGAUUGAGCAUCA
# B7: chr5:134606522:134606623:-|3pUTR|ENSG00000152700|msi1_unk|total|mutant (ssRNA)
# RNA: GGGAGUUCUACAGUCCGACGAUCAACUAUAAACCAUAUUUAAAAGCUCAUCAUGUUAAAUUUUUUAUGUACUUUUCUGGAACCCGUUUUUAAAUUUCCGAUUAUAUGUCCACCUAUCUUAAGUGUACAGUUAAUAAUCCGCUUCAACAGAGGAUUGAGCAUCA
# B8: chr17:67340809:67340863:-|CDS_3pUTR|ENSG00000197170|msi1_unk|FALSE|overlapping (ssRNA)
# RNA: GGGAGUUCUACAGUCCGACGAUCACAAAACUACGCAUCUCAUAGCCAAAGAGGAGAUGAUACAUAAUCUACAAUAAGGGUCUUAGUGCUUUAGAAAAAAGUUAAAAUUGGAAGUCAUUAAAAAAAGACUGUUAUAAUGGUGUACAACAGAGGAUUGAGCAUCA
# B9: ENSG00000070961:be:win_251|CDS|ENSG00000070961|bound_else_gene|NA|bound_elsewhere_windowed (ssRNA)
# RNA: GGGAGUUCUACAGUCCGACGAUCUGUUUGGAAAGAAUUUUAUACCUCCUAAAAAGCCAAAAACCUUUCUUCAAUUAGUAUGGGAAGCAUUACAAGAUGUCACUUUAAUUAUAUUAGAAAUUGCAGCCAUAGUAUCAUUGGGCCCAACAGAGGAUUGAGCAUCA
# B10: chr5:134606522:134606623:-|3pUTR|ENSG00000152700|msi1_unk|FALSE|overlapping (ssRNA)
# RNA: B7 RNA with C83U, C84A, C97U, C98A, C138U, C139A
# B11: chr3:167478683:167478996:-|three_prime_utr|ENSG00000174776|control|control|control (ssRNA)
# RNA: GGGAGUUCUACAGUCCGACGAUCCUGCCUUUUAUUUUAUUUUAUAUUUAAACUUCAGGAAGUUUUCUCUUCAUGGGAUAAUUUAGUACUGCUUUUAUCUAUCAUCUGUCAAUUUCUCUGUAUUCUUAAUAAAAUAAAUAUUGACAACAGAGGAUUGAGCAUCA
# B12: chr9:14618660:14618761:-|3pUTR|ENSG00000175893|msi1|FALSE|unique (ssRNA)
# RNA: GGGAGUUCUACAGUCCGACGAUCUUAGCUUUCCACAGGGAUUUCUUGAAAUGCUUUUGUUAUUAAACUCAAAAGGCAGUGAUUAGGAUGAAAUAAUUGUACAUAAUUUAUUUUAGUACUGACAGUGUUACAGAUUCUAAUUUACAACAGAGGAUUGAGCAUCA
# B13: ENSG00000198589:be:win_9001|3pUTR|ENSG00000198589|bound_else_gene|NA|bound_elsewhere_windowed (ssRNA)
# RNA: GGGAGUUCUACAGUCCGACGAUCUUCUUCAGCACUAAUAUUUCUGGGAUUUAAAUAGUAAUGUUUAAAUUAUGGUAAAUGUAAUUUAAAACAUCUCAAUUAAGUCUGUCUAUCAAUAUUGUUCUUCAAGCAUGUUUUAGACCUCAACAGAGGAUUGAGCAUCA
# B14: chr4:110049619:110049852:-|3pUTR|ENSG00000170522|msi1|FALSE|unique (ssRNA)
# RNA: GGGAGUUCUACAGUCCGACGAUCUUGUUCAAUGUGACAUAAUAGUAUUAUAAUUGGUUAAGUAGCUUAAUGAUUAGGCAAACUAGAUGAAAAGAUUAGGGGCUUCCACACUGCAUAGAUUACACGCACAUAGCCACGCAUACACAACAGAGGAUUGAGCAUCA
# B15: ENSG00000070961:be:win_6051|3pUTR|ENSG00000070961|bound_else_gene|NA|bound_elsewhere_windowed (ssRNA)
# RNA: GGGAGUUCUACAGUCCGACGAUCCAGAAAUUUCCAGAGCAUUAUGUAGGUAGAAAAAAAUGCAAGCAAGCUGUUAAAGAUCUUGGAUCCCAUUAUAUAGUAUGUAUAGCUGAAAUCUGUAAUUCAAUCACUUUUUCUCUUUUACAACAGAGGAUUGAGCAUCA
# B16: ENSG00000070961:be:win_6101|3pUTR|ENSG00000070961|bound_else_gene|NA|bound_elsewhere_windowed (ssRNA)
# RNA: GGGAGUUCUACAGUCCGACGAUCUAAAGAUCUUGGAUCCCAUUAUAUAGUAUGUAUAGCUGAAAUCUGUAAUUCAAUCACUUUUUCUCUUUUAUCCUCUAACCAAAAAAUUGUUUAAUUUUGCAUCCCAAAUGUUUUUAAUCUCAACAGAGGAUUGAGCAUCA
# B17: chr8:23843870:23844003:-|3pUTR|ENSG00000159167|msi1|FALSE|unique (ssRNA)
# RNA: GGGAGUUCUACAGUCCGACGAUCAAUUCCAGAGGACUCUGCUUAAACAAAGCAGUAUAUAAUAACUUUAUUGCAUAUAGAUUUAGUUUUGUAACUUAGCUUUAUUUUUCUUUUCCUGGGAAUGGAAUAACUAUCUCACUUCCACAACAGAGGAUUGAGCAUCA
# Target: T1, UNK ZnF1-6 (called full-length)
# Test: nsRBNS (natural sequence RNA bind-n-seq); RBNS binding buffer (assumed for nsRBNS): 25 mM Tris pH 7.5, 150 mM KCl, 3 mM MgCl2, 0.01% Triton X-100, 500 ug/ml BSA, 20 U/ml SUPERase-In, 4 C; UNK is unkempt and MSI1 is Musashi-1; names of the RNAs are library labels; protein concentration not given here; high values mean tight binding
row,Binder,binding signal [enrichment R]
1,B1,5
2,B2,15.8
3,B3,0.591
4,B4,1.01
5,B5,1.32
6,B6,2.11
7,B7,2.06
8,B8,0.932
9,B9,5.79
10,B10,25.7
11,B11,2.14
12,B12,0.961
13,B13,0.446
14,B14,14.6
15,B15,3.07
16,B16,39
17,B17,13.9
